From PubChem
HCT116 PTEN-null = growth suppression of PTEN-null HCT116, primary screen, cell-based, CellTiter-Glo; HCT116 PTEN-null viability, 60 h; hits give low values; viability, % at 10 µM; 140,000 compounds, 1.2% hits; AID 827, 2007;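 active = viability at or below a set limit, 4 SD under the median of all tested compounds, cut at about 3.7% in these data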;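 also: PTEN knockout HCT116 line with beta catenin targeted HCT116 as companion control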
p97 inhibitor = inhibitors of human p97 ATPase, primary screen, biochemical; Transitional endoplasmic reticulum ATPase (Homo sapiens), P55072; recombinant p97 ATPase, Kinase-Glo ATP luminescence, 3 h; inhibition, % at 8 µM; 220,000 compounds, 0.42% hits; in the data active = inhibition above about 15%
HCT116 bCat-KO = primary screen for growth suppressors in beta-catenin knockout HCT116 cells (colon tumor, human). viability, % at 10 µM. HCT116 beta-catenin knockout viability, CellTiter-Glo, 60 h; hits give low values. 140,000 compounds, 1.5% hits;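 active = viability at or under a set limit, the compound median less 4 SD, cut at about 6% in these data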
ROMK mod = ROMK potassium channel modulators, primary screen, cell-based, thallium flux, MLSMR library. B-score at 10 µM. AID 1918, 2009. ATP-sensitive inward rectifier potassium channel 1 (Homo sapiens), P48048. Tet-inducible ROMK, thallium flux fluorescence; actives lie on both sides. 130,000 compounds, 2% hits;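 active = signal ratio slope over the read window, or its plate-corrected B-score, at least 3 SD from the plate mean, either direction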;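 also: B-score of the F/F0 ratio slope over 7 to 12 s after thallium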
Target sequence (P48048 whole entry, looked up): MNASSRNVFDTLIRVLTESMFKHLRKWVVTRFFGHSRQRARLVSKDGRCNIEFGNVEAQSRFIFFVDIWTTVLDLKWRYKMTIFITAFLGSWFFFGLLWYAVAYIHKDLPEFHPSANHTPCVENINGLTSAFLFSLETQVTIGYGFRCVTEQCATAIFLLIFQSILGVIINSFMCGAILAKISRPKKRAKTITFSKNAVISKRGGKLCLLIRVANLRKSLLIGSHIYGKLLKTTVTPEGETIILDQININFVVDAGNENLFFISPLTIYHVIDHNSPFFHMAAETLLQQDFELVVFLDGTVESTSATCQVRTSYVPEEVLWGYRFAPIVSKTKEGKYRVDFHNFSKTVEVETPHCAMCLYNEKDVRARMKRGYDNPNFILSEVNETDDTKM
Insulin prom inh = inhibitors of insulin promoter-driven GFP, primary screen, imaging, TRM-6 cells (human fetal islet line), eGFP reporter, cell count; reporter expression induced with tamoxifen; inhibition, % at 2 µM; 130,000 compounds, 0.9% hits; AID 1273, 2008;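 active = inhibition above the mean plus 3 SD, with well images judged a real hit on visual review, cut at about 60% in these data, passing the limit was not always enough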
L major viab = Leishmania major promastigote growth inhibition, primary screen. Leishmania major promastigotes, resazurin fluorescence viability. 200,000 compounds, 9% hits. inhibition, % at 10 µM; in the data active = inhibition above about 50%;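 also: promastigotes grown with compound for 44 hours at 28 °C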
A number is an active result; i = inactive; ? = inconclusive; nt = not tested or not shown; ! = not confirmed by another sample. A selection: hits, their analogues and other compounds. The true share with any hit is near 10%.

SMILES | HCT116 PTEN-null | p97 inhibitor | HCT116 bCat-KO | ROMK mod | Insulin prom inh | L major viab
O=C(NCc1ccco1)/C(=C/c1cccc(C(F)(F)F)c1)c1nc2ccccc2[nH]1 | i | i | i | i | i | 80
O=C(N/N=C/c1ccc([N+](=O)[O-])o1)c1cc(-c2ccc(-c3ccccc3)cc2)nc2ccccc12 | nt | i | nt | i | nt | 100.3
COc1cccc(C(=O)COc2ccccc2-c2ccccc2)c1 | i | i | i | nt | i | 53
CC(C)COc1ccc(C(=O)Nc2ccc([N+](=O)[O-])cc2)cc1 | nt | i | nt | i | nt | i
O=C(Nc1ccc(Cc2ccncc2)cc1)c1ccc(S(=O)(=O)N2CCOCC2)cc1 | i | i | i | nt | i | 99.1
O=C(Cn1c(=O)oc2cc(S(=O)(=O)N3CCCC3)ccc21)NCc1ccc(F)cc1 | i | i | i | nt | nt | 98
CS(=O)(=O)c1[nH]nc(-c2cccc(Cl)c2)c1C#N | nt | i | nt | i | nt | nt
Cc1ccc2nc(NC(=O)/C=C/c3ccc4c(c3)OCO4)sc2c1 | 1.2 | i | i | i | i | i
Cc1cccc(C)c1N1CCN(S(=O)(=O)c2ccc(F)cc2)CC1 | i | i | i | i | i | i
Cc1sc2nc(SCC(=O)NCc3cccs3)[nH]c(=O)c2c1C | i | i | i | nt | 91 | i
O=C(Cc1ccccc1)Nc1ccccc1C(=O)Nc1ccccc1 | i | i | i | i | i | 65
CCSC1=N/C(=C\c2ccc(C(=O)O)cc2)C(=O)S1 | i | i | i | nt | nt | i
COc1ccccc1-c1cc(C(F)(F)F)nc(S(=O)(=O)CCCC(=O)NC(C)C)n1 | i | i | 6.0 | i | nt | 89
Cc1cc(C(=O)Nc2ccc3c(c2)OCCO3)c2ccccc2n1 | nt | i | nt | i | nt | i
COc1ccc2c(c1)c1nnc(SCC(=O)N3CCCCC3C)nc1n2C (stereo unspecified) | i | i | i | i | nt | 85
O=S(=O)(NCc1cccnc1)c1ccccc1 | i | i | i | i | i | i
O=C1OC(C(=O)O)Cc2ccccc21 (stereo unspecified) | i | i | i | i | i | i
O=C(NS(=O)(=O)Oc1cccc(Cl)c1Cl)OC[C@@H]1CCCN2CCCCC12 (stereo partly specified) | i | i | i | i | i | i
O=C(NC12CC3CC(CC(C3)C1)C2)c1ccc(N2CCNCC2)c([N+](=O)[O-])c1 | nt | i | nt | nt | nt | nt
N#CCCN(C(=O)COc1ccc(Cl)cc1Cl)c1ccccc1 | i | i | i | i | i | i
O=[N+]([O-])c1cccc(-c2csc(N/N=C/c3cccc(O)c3)n2)c1 | nt | i | nt | i | i | 98
CCc1ccc(C(C(=O)NC2CCCC2)N(C(=O)/C=C/C(=O)Nc2cc(C)on2)c2ccccc2C)cc1 (stereo unspecified) | i | i | i | i | i | 99.4
Cc1cc(C)cc(NC(=O)COC(=O)CN=C2NS(=O)(=O)c3ccccc32)c1 | nt | i | nt | i | nt | i
CC(C)NC(=O)N(Cc1ccccc1)Cc1cccs1 | nt | i | nt | nt | nt | nt
Brc1ccc(Oc2ncc(CN3CCN(c4ccccc4)CC3)s2)cc1 | i | i | i | i | i | i
SMILES | HCT116 PTEN-null | p97 inhibitor | HCT116 bCat-KO | ROMK mod | Insulin prom inh | L major viab
Cc1nc(COC(=O)c2c(C)nn(-c3ccccc3)c2C)cs1 | i | i | i | nt | i | i
COc1ccc(NC(=O)CCCn2c(=O)c3sccc3n(Cc3ccccc3C)c2=O)cc1 | i | i | i | nt | i | 89
COc1ccc(/C=C2/SC(=O)N(CCNC(=O)C3CCCN3C(=O)c3cccs3)C2=O)cc1 (stereo unspecified) | i | i | i | i | i | 76
COc1ccc(N=C(C)C2=C(O)c3ccccc3C2=O)cc1 | i | i | i | i | i | 56
Cc1cccc(C(=O)NC(C(=O)Nc2nc(-c3ccccn3)cs2)C(C)C)c1 (stereo unspecified) | nt | i | nt | i | nt | 98
COc1ccc(O)c(/C=N/Nc2nc3ccccc3[nH]2)c1 | nt | i | nt | i | i | 88
c1ccc(-c2ccccc2OCCCN2CCOCC2)cc1 | nt | i | nt | i | nt | i
CCNc1ccc(Br)cc(C(=O)/C=C/c2ccccc2Cl)c1=O | nt | i | nt | nt | i | 99
Cc1cc2nc(C3CCN(CC4COc5ccccc5O4)CC3)[nH]c2cc1C (stereo unspecified) | i | i | i | i | i | 91
CC1=C(C(=O)Nc2ccccc2)C(c2cccc([N+](=O)[O-])c2)Nc2nc3ccccc3n21 (stereo unspecified) | i | i | i | i | i | 98
CC1CCN(CC(=O)Nc2cccc(C(=O)Nc3cccc(C(F)(F)F)c3)c2)CC1 | i | i | i | i | i | 82.0
CN(C)c1nc(NS(=O)(=O)c2ccc(Cl)cc2)nc(N(C)C)n1 | i | i | i | i | ? | i
O=[N+]([O-])c1ccc(/C=N/NS(=O)(=O)c2ccc(Cl)cc2)o1 | i | i | i | i | i | 53.4
C/C(=N\Nc1ccccn1)c1ccc2c(c1)OCO2 | nt | i | nt | i | i | i
CCO[C@H]1OC(C(N)=O)=C[C@@H](c2ccccc2)[C@@H]1CCCO | nt | i | nt | nt | nt | i
CCOC(=O)C1=C(C)N(C)C(=O)NC1c1cc2c(cc1[N+](=O)[O-])OCO2 (stereo unspecified) | nt | i | nt | i | i | i
Cc1ccc2cc3cc(C(=O)N(CC(=O)NC4CCCC4)c4cccc(C)c4C)sc3nc2c1 | i | i | i | nt | i | 51
COc1ccc(-c2[nH]c(-c3ccc4c(c3)OCO4)nc2-c2ccccc2)cc1 | 1.4 | i | 1.3 | nt | nt | 65
Cc1cc(-n2cccn2)ccc1CN1CCN(C2CCCC2)C(CCO)C1 (stereo unspecified) | nt | i | nt | i | nt | 64
CCc1nnc(NC(=O)c2cc3ccccc3oc2=O)s1 | i | i | i | nt | i | i
COc1cc(C(=O)O/N=C2\C=CC(=O)C=C2C)cc(OC)c1OC | i | i | i | nt | nt | 97.2
COc1ccc(C(c2nnnn2C2CCCCC2)N2CCN(C)CC2)c(OC)c1 (stereo unspecified) | nt | i | nt | i | i | i
Cc1ccc(CC(NC(=O)c2ccccc2)C(=O)NCC(=O)O)cc1 (stereo unspecified) | i | i | i | i | i | i
O=C(CN1CCCCCCC1)NC(=O)NC1CCCCC1 | nt | i | nt | i | i | 58
CC(C)(C)c1[nH]nc2c1C(c1ccsc1)C(C#N)=C(N)O2 (stereo unspecified) | nt | i | nt | i | i | i
SMILES | HCT116 PTEN-null | p97 inhibitor | HCT116 bCat-KO | ROMK mod | Insulin prom inh | L major viab
CCc1nnc(N/N=C/c2ccc(N3CCC(C)CC3)c([N+](=O)[O-])c2)n1N | i | i | i | i | i | 72.9
O=[N+]([O-])c1ccc(N2CCCCC2)cc1NCCOc1ccccc1 | i | i | i | i | i | 69
COc1cc(CO)ccc1OCc1ccc(Cl)nc1 | nt | i | nt | nt | nt | nt
O=C(O)/C=C/c1ccc([N+](=O)[O-])o1 | nt | i | nt | i | nt | i
COc1ccc(NC(=S)NCCc2c(C)[nH]c3ccc(OC)cc23)cc1 | nt | i | nt | i | i | 62
CC(C)(C)c1cc(C(=O)NCCN2CCCC2)cc(C(C)(C)C)c1 | nt | i | nt | i | nt | i
O=C(COc1cccc(Cl)c1)Nc1ccc(N2CCOCC2)cc1 | i | i | i | i | i | i
Cc1cc(N2CCN(C)CC2)nc2ccc(NC(=S)N3CCC4(CC3)OCCO4)cc12 | nt | i | nt | i | nt | i
Cc1cccc2c(N)c3c(nc12)CCCC3 (tested in a mixture with another compound) | nt | i | nt | i | i | 67
Cc1ccc(S(=O)(=O)N(CC(O)CN(C)C)c2ccccc2)cc1 (stereo unspecified) | i | i | i | i | i | i
COC(=O)c1ccccc1NC(=S)N(Cc1ccc2c(c1)OCO2)Cc1cc2ccc(OC)cc2[nH]c1=O | i | i | i | i | i | 58
